# From PMC11062922 (Nature Chemical Biology, 2023)
# Read-outs that look alike come from different tables or passages of the source.
# Legend:
# Set-up in all cases: species or system human, MV4-11 + K-562 + COLO205 + SK-N-BE2 + OVCAR-8
# CSNK1D = conditions: read-out: apparent Kd, n = 1
# CSNK1E = conditions: read-out: apparent Kd, n = 1
# MAP2K2 = conditions: read-out: apparent Kd; compound concentrations:100 nM and 1000 nM (sheet 'Samples'); n = 1
# MAPK11 = conditions: read-out: apparent Kd, n = 1
# MAPK14 = conditions: read-out: apparent Kd, n = 1
# MAPKAPK2 = conditions: read-out: apparent Kd, n = 1
# RAB6A;RAB6B = conditions: read-out: apparent Kd; compound concentrations:100 nM and 1000 nM (sheet 'Samples'); n = 1
# DYRK1A = conditions: read-out: apparent Kd; compound concentrations: 100 nM and 1000 nM (sheet 'Samples'), CATDS: 0.124378507371426; n = 1
# LATS1 = conditions: read-out: apparent Kd; compound concentrations: 100 nM and 1000 nM (sheet 'Samples'), CATDS: 0.13446121771830499; n = 1
# NNT = conditions: read-out: apparent Kd; compound concentrations: 100 nM and 1000 nM (sheet 'Samples'), CATDS: 0.14488734368084999; n = 1
# PKN2 = conditions: read-out: apparent Kd; compound concentrations: 100 nM and 1000 nM (sheet 'Samples'), CATDS: 0.15546286258013101; n = 1
# RPS6KB1 = conditions: read-out: apparent Kd; compound concentrations: 100 nM and 1000 nM (sheet 'Samples'), CATDS: 0.17749177686381501; n = 1
# CSNK1A1 = conditions: read-out: apparent Kd; compound concentrations: 100 nM and 1000 nM (sheet 'Samples'), CATDS: 0.102503652768427; n = 1
# DJA1 = tested on: T1, DJA1; conditions: read-out: apparent Kd, compound concentrations: 100 nM and 1000 nM (sheet 'Samples'), n = 1
# T1 construct: gene DNAJA1
# MAPK10 = conditions: read-out: apparent Kd; compound concentrations: 100 nM and 1000 nM (sheet 'Samples'), CATDS: 7.1245555578464306E-2; n = 1
# NQO2 = conditions: read-out: apparent Kd, compound concentrations: 100 nM and 1000 nM (sheet 'Samples'), n = 1
# CSNK2A2 = conditions: read-out: apparent Kd; compound concentrations: 100 nM and 1000 nM (sheet 'Samples'), CATDS: 0.17401411869460601; n = 1
# FLT4 = conditions: read-out: apparent Kd; compound concentrations: 100 nM and 1000 nM (sheet 'Samples'), CATDS: 0.41854797783311298; n = 1
# NLK = conditions: read-out: apparent Kd; compound concentrations: 100 nM and 1000 nM (sheet 'Samples'), CATDS: 9.9124712412078902E-2; n = 1
# PKN3 = conditions: read-out: apparent Kd; compound concentrations: 100 nM and 1000 nM (sheet 'Samples'), CATDS: 0.57773444025704901; n = 1
# RIPK2 = conditions: read-out: apparent Kd; compound concentrations: 100 nM and 1000 nM (sheet 'Samples'), CATDS: 0.16475470795078001; n = 1
# SPR = conditions: read-out: apparent Kd; compound concentrations: 100 nM and 1000 nM (sheet 'Samples'), CATDS: 9.9495378731818698E-2; n = 1
# TESK2 = conditions: read-out: apparent Kd; compound concentrations: 100 nM and 1000 nM (sheet 'Samples'), CATDS: 7.5715174552883194E-2; n = 1
# TGFBR2 = conditions: read-out: apparent Kd; compound concentrations: 100 nM and 1000 nM (sheet 'Samples'), CATDS: 8.5739105668182394E-2; n = 1
# TP53RK = conditions: read-out: apparent Kd; compound concentrations: 100 nM and 1000 nM (sheet 'Samples'), CATDS: 9.9453344807386698E-2; n = 1
# DDR1 = conditions: read-out: apparent Kd; compound concentrations:100 nM and 1000 nM (sheet 'Samples'); n = 1
# JAK2 = conditions: read-out: apparent Kd; compound concentrations:100 nM and 1000 nM (sheet 'Samples'); n = 1
# PIK3CA = conditions: read-out: apparent Kd; compound concentrations:100 nM and 1000 nM (sheet 'Samples'); n = 1
# PIK3CD = conditions: read-out: apparent Kd; compound concentrations:100 nM and 1000 nM (sheet 'Samples'); n = 1
# RET = conditions: read-out: apparent Kd; compound concentrations:100 nM and 1000 nM (sheet 'Samples'); n = 1
# [1] = compound concentrations:100 nM and 1000 nM (sheet 'Samples')
compound,measurement,setting,value
CCc1ccc(Oc2nccc(-c3c(-c4ccc(F)cc4)ncn3C3CCNCC3)n2)cc1 [SB-242719],potency estimated from few doses,CSNK1D; [1],419 nM
same,potency estimated from few doses,CSNK1E; [1],760 nM
same,potency estimated from few doses,MAP2K2,2280 nM
same,potency estimated from few doses,MAPK11; [1],779 nM
same,potency estimated from few doses,MAPK14; [1],24.4 nM
same,potency estimated from few doses,MAPKAPK2; [1],13.3 nM
same,potency estimated from few doses,RAB6A;RAB6B,1360 nM
CCc1nccc2c1nc(-c1nonc1N)n2CC [SB-751148],potency estimated from few doses,"CSNK1D; compound concentrations: 100 nM and 1000 nM (sheet 'Samples'), CATDS: 0.159181013373493",1090 nM
same,potency estimated from few doses,"CSNK1E; compound concentrations: 100 nM and 1000 nM (sheet 'Samples'), CATDS: 0.120883925571631",1960 nM
same,potency estimated from few doses,DYRK1A,1830 nM
same,potency estimated from few doses,LATS1,1530 nM
same,potency estimated from few doses,NNT,1310 nM
same,potency estimated from few doses,PKN2,1140 nM
same,potency estimated from few doses,RPS6KB1,902 nM
CCOc1nccc(-c2c(-c3ccc(F)cc3)ncn2C2CCNCC2)n1 [SB-249175],potency estimated from few doses,CSNK1A1,294 nM
same,potency estimated from few doses,"CSNK1D; compound concentrations: 100 nM and 1000 nM (sheet 'Samples'), CATDS: 0.31219473795395603",16.6 nM
same,potency estimated from few doses,"CSNK1E; compound concentrations: 100 nM and 1000 nM (sheet 'Samples'), CATDS: 0.18119769412776501",46.9 nM
same,potency estimated from few doses,DJA1; CATDS: 7.1447025322651805E-2,1630 nM
same,potency estimated from few doses,MAPK10,1660 nM
same,potency estimated from few doses,"MAPK11; compound concentrations: 100 nM and 1000 nM (sheet 'Samples'), CATDS: 7.9204394656965396E-2",935 nM
same,potency estimated from few doses,"MAPK14; compound concentrations: 100 nM and 1000 nM (sheet 'Samples'), CATDS: 0.21634918417803001",31.9 nM
same,potency estimated from few doses,"MAPKAPK2; compound concentrations: 100 nM and 1000 nM (sheet 'Samples'), CATDS: 0.24140517483875701",25.8 nM
same,potency estimated from few doses,NQO2; CATDS: 7.6337001924779102E-2,1130 nM
CCS(=O)(=O)c1ccc(OC)c(Nc2ncc(-c3ccc(F)cc3)o2)c1.Cl [GW591947A],potency estimated from few doses,CSNK2A2,1860 nM
same,potency estimated from few doses,DJA1; CATDS: 0.455945316982168,131 nM
same,potency estimated from few doses,FLT4,152 nM
same,potency estimated from few doses,NQO2; CATDS: 0.17633941136765999,1750 nM
CN(C)CCN(C)C(=O)c1cc(-c2ccncc2)c(-c2ccc(Cl)c(O)c2)o1 [SB-710397_KCGS],potency estimated from few doses,"CSNK1D; compound concentrations: 100 nM and 1000 nM (sheet 'Samples'), CATDS: 7.6983160773696893E-2",1400 nM
same,potency estimated from few doses,"CSNK1E; compound concentrations: 100 nM and 1000 nM (sheet 'Samples'), CATDS: 7.2450949047452695E-2",1720 nM
same,potency estimated from few doses,"MAPK14; compound concentrations: 100 nM and 1000 nM (sheet 'Samples'), CATDS: 9.6688337398944404E-2",748 nM
same,potency estimated from few doses,NLK,705 nM
same,potency estimated from few doses,PKN3,30.8 nM
same,potency estimated from few doses,RIPK2,247 nM
same,potency estimated from few doses,SPR,698 nM
same,potency estimated from few doses,TESK2,1480 nM
same,potency estimated from few doses,TGFBR2,1020 nM
same,potency estimated from few doses,TP53RK,699 nM
CN1CCN(CCNc2nc3cc(Oc4ccc(NC(=O)Nc5cc(C(F)(F)F)ccc5F)cc4)ccc3[nH]2)CC1.CN1CCN(CCNc2nc3cc(Oc4ccc(NC(=O)Nc5cc(C(F)(F)F)ccc5F)cc4)ccc3[nH]2)CC1.Cl.Cl [GW768504A],potency estimated from few doses,DDR1,584 nM
same,potency estimated from few doses,JAK2,634 nM
same,potency estimated from few doses,PIK3CA,230 nM
same,potency estimated from few doses,PIK3CD,97.4 nM
same,potency estimated from few doses,RET,1080 nM
